# Screens (PubChem)
# In the library only some 2% were active in any assay of this set; here they are far more common.
# ABHD5-PLIN5 inh = ABHD5-PLIN5 interaction inhibitors, primary screen, cell lysate, split luciferase complementation, luminescence; Perilipin-5 (Homo sapiens) + 1-acylglycerol-3-phosphate O-acyltransferase ABHD5 (Homo …; Split G. princeps luciferase complementation, 4 h; inhibition, % at 4 µM; 0.78% of 360,000 active; AID 602281, 2012;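 active = inhibition above the mean inhibition across every tested compound plus 3 SD, cut at about 22% in these data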
# Granule exo inh = LAMP-1 surface exposure blockers, TALL-104 cells – cell-based, flow cytometry, MLPCN library, primary screen; AID 651702, 2012; inhibition, % at 10 µM; TALL-104 LAMP-1 surface exposure; cells stimulated with thapsigargin and PMA; 0.66% of 360,000 active;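 active = inhibition above about 55%, limit read from the data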
# TLR4 MyD88 comp = inhibitors of TLR4-MyD88 association in cells, primary screen, cell-based, HeLa CL3-4, BLA complementation, FRET ratio | inhibition, % at 8.4 µM | HeLa CL3-4 TLR4/MyD88 BLA complementation | AID 861, 2007 | 0.18% of 200,000 active | Toll-like receptor 4 (Homo sapiens) + Myeloid differentiation primary response protein …; in the data active = inhibition above about 25%
# TLR9-MyD88 block = inhibitors of TLR9-MyD88 association in cells, primary screen, cell-based, CHO, BLA complementation, fluorescence | Toll-like receptor 9 (Homo sapiens) + Myeloid differentiation primary response protein … | CCF4 FRET ratio | inhibition, % at 4.98 µM | 0.21% of 340,000 active | AID 504734, 2011;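 active = inhibition above the mean over all tested compounds plus 3 SD, cut at about 21% in these data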
# B2AR ag = beta2AR agonists driving receptor internalization, primary screen, cell-based, FAP fluorogen, flow cytometry; Beta-2 adrenergic receptor (Homo sapiens), P07550; Am2.2-beta2AR cells; response, % (concentration not given with the values); 0.43% of 340,000 active; AID 504454, 2011;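 active = response above a set limit, near 3 SD of response in nonfluorescent compounds, cut at about 42% in these data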
# NOD2 RIPK2 PPI = NOD2-RIPK2 binding disruptors in cells, primary screen, fluorescence, CHO cells, BLA complementation; CCF4 ratio; inhibition, % at 4.98 µM; 0.38% of 360,000 active; AID 624267, 2012; in the data active = inhibition above about 21%
# NOD2 RIPK2 conf = NOD2-RIPK2 binding disruptors, retest, confirmation, fluorescence, CHO cells, BLA complementation, triplicate. shares compounds with NOD2 RIPK2 PPI. CCF4 FRET. inhibition, % at 4.98 µM. 70% of 1,200 active;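 active = mean inhibition across replicates above a set limit taken from the earlier primary screen, cut at about 21% in these data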
# NOD2 BLA counter = NOD2-RIPK2 counterscreen BLA reporter activity | shares compounds with NOD2 RIPK2 PPI | CHO BLA reporter, CCF4 FRET ratio | inhibition, % at 4.98 µM | 57% of 1,200 active;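 active = mean inhibition above the low-control mean inhibition plus three low-control SD, cut at about 11% in these data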
# Hits are given with their value; n = inactive; x = no result shown.
SMILES,ABHD5-PLIN5 inh,Granule exo inh,TLR4 MyD88 comp,TLR9-MyD88 block,B2AR ag,NOD2 RIPK2 PPI,NOD2 RIPK2 conf,NOD2 BLA counter
NC(=S)N=Nc1c(O)n(CCCl)c2ccccc12,n,n,n,x,n,n,x,x
Cc1cc(N(CC(=O)NC(C)C)S(C)(=O)=O)ccc1Br,n,n,n,n,n,24,n,n
CCOC(=O)[C@]12Cc3c(cc(OC)c(OC)c3OC)[C@H]1N(C1CCCCC1)C(=O)c1cc(OC)ccc12,n,n,x,x,x,29.8,28.2,n
CC(C)(C)[C@H](N)C(=O)N[C@H]1CCC2C3CC=C4C[C@@H](O)CC[C@]4(C)C3CC[C@@]21C (some centres not stated),n,n,x,n,n,21.4,21.5,n
CCOC(=O)CNc1c(-c2ccc(Cl)cc2)nc2cnccn12,n,n,n,n,n,28,25,24
CCOC(=O)Cc1csc(NC(=O)NC2(C(F)(F)F)Oc3cc(Cl)c(Cl)cc3O2)n1,n,n,n,n,n,n,x,x
Cc1ccc(Cc2c(-c3ccc(C)cc3)nc3ccc(Br)cn23)cc1,n,n,x,n,x,n,x,x
CC(=O)Nc1ccc(S(=O)(=O)N2c3ccccc3C(C)=CC2(C)C)cc1,n,n,n,n,n,23.2,22.2,n
Cc1ccc(C(=O)c2sc3nsc(C)c3c2N)cc1,n,n,n,n,n,24.2,23.1,25.6
COC(=O)c1cc(=O)nc(NN=Cc2ccco2)s1,n,n,x,x,x,n,x,x
CN(C)c1ccc(C=c2c3ccccc3n3c2cc(-c2ccc(Cl)cc2)[n+]3C)cc1,n,n,x,n,n,24.6,23.3,22.7
COC(=O)c1ccc(CN2CCC(Oc3cccc(C(=O)N4CCCC4)c3)CC2)cc1,n,n,x,n,n,n,x,x
O=C1N[C@@H](Cc2ccccc2)COC(=O)[C@@H](Cc2ccc(F)cc2)CC/C=C/C[C@H]1CC(=O)N(CCO)Cc1ccccc1,n,n,x,n,n,n,x,x
CCOC(=O)Nc1ccc2c3c(cccc13)-c1ccccc1-2,n,n,x,n,n,33.7,31.4,47.2
COc1ccc(OC)c(/C=C/C(=O)OCC(=O)N2C(C)CCCC2C)c1 (configuration not stated),n,n,x,n,n,21.4,n,n
Cc1ccc2nc(SCC(=O)Nc3cc(C(F)(F)F)ccc3N3CCOCC3)[nH]c2c1,n,n,n,n,n,33.8,n,n
COC(=O)C[C@H]1CC[C@H](NC(=O)c2ccc(F)cc2)[C@@H](CO)O1,n,n,x,x,x,n,x,x
CC1CCCC(C)N1C(=O)COC(=O)c1ccc[nH]c1=O (configuration not stated),n,n,n,n,n,n,x,x
CCOC(=O)C1=C(C)Nc2sc(C(=O)c3ccc(C)cc3)c(N)c2C1c1ccc(C(=O)OC)cc1 (configuration not stated),n,n,n,n,n,41.5,n,17.0
CC1(C(=O)NS(=O)(=O)Cc2cccc(Cl)c2)CCN1C(=O)CC1CCCC1 (configuration not stated),n,n,x,x,x,n,x,x
CNc1cc(-c2cccc(C(=O)N3CCOCC3)c2)ncn1,n,n,x,x,x,n,x,x
